Target: TTYH3 (lysine site: K340) (UniProt Q9C0H2)
Experiment: lysine labeling ratio R10:1 (500 µM / 50 µM probe), SILAC-ABPP in living cells; higher = lower intrinsic lysine reactivity toward the probe, active = 2 or less
Settings: HeLa; probe concentrations 500 vs 50 µM
Procedure: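 Living HeLa cells (SILAC light/heavy) in PBS at room temperature were labeled with 50 µM versus 500 µM of the lysine-reactive, reductant-cleavable probe OPA-S-S-alkyne (SILAC labeling time not stated). Probe-modified peptides were CuAAC-biotinylated, captured on neutravidin and eluted with DTT/IAA, then quantified by LC-MS/MS. R = median peptide ratio per lysine (500/50 µM), combined over 3 forward and 3 reverse SILAC replicates. Ratios are capped at 20; R < 2 = hyper-reactive.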

Sequence of TTYH3 (lysine site: K340) (Q9C0H2 whole entry): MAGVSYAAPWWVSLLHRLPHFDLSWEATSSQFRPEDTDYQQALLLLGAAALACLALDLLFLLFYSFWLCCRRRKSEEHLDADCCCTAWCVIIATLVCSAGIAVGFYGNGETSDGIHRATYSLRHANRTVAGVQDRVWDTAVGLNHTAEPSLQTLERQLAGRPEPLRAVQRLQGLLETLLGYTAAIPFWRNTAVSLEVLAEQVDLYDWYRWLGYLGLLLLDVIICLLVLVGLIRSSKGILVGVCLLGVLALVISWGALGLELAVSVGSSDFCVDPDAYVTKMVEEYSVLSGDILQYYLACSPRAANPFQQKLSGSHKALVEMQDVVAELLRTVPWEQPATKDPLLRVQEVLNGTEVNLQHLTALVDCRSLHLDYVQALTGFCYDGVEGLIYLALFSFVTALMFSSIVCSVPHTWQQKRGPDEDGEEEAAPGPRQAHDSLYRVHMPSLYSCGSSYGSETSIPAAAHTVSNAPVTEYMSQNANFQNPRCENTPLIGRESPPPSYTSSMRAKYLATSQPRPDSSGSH

Row | SMILES | lysine labeling ratio R10:1
1 | C#CCNC(=O)CCSSCCC(=O)NCCc1ccc(C=O)c(C=O)c1 | 2.27 (inactive)

Reference: the supplement of paper PMC11001985
